Composite z-score and z-score data for 17 compounds are collected here from PubChem BioAssay.

The structures appear in SMILES notation. Active and inactive are the calls of the source.

Test [1] in a line: compounds binding Alexa647 anti-His antibody – biochemical, small-molecule microarray, 635 nm fluorescence, artefact control for SMM control protein annotation, primary screen (AID 1128).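 Note: score merges feature fluorescence with signal-to-noise for each printed compound spot.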 To be noted: higher = more signal.
Test [2] deals with Human papillomavirus type 1a E7 protein (residues 1-88). Briefly: HPV1a E7 small-molecule binders, primary screen, biochemical, small-molecule microarray, residues 1-88, 635 nm (AID 1129). To be noted: small-molecule microarray binding, fluorescence 635 nm; higher = more signal.
Test [3] deals with Focal adhesion kinase 1 (Homo sapiens) (UniProt Q05397). Nature of the test: PTK2 protein binding on printed compound slides – biochemical, small-molecule microarray, 635/667 nm fluorescence, BSA, DTT, primary screen (AID 1130).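 Note: composite of spot emission at 667 nm and signal to noise over triplicate slides.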 To be noted: 635 nm fluorescence, higher = more signal.
Test [4] has as its system Fibrinogen (Alexa647-labelled). Nature of the test: Alexa647-fibrinogen binding to printed small molecules – biochemical, small-molecule microarray, 635/667 nm fluorescence, artefact control for SMM control-protein annotation, profiling panel (AID 1131).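 Note: z-score merges 667 nm fluorescence with per-spot signal-to-noise over triplicate slides.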 The note with it: fibrinogen-A647 binding fluorescence, higher = more signal.
Test [5] addresses Follistatin (Homo sapiens) (UniProt P19883). Nature of the test: FST protein binding to printed compounds – biochemical, small-molecule microarray, 635/667 nm fluorescence, primary screen (AID 1132). The note with it: 635 nm fluorescence, higher = more signal.
The target of test [6] is Fibroblast growth factor 2 (Homo sapiens) (UniProt P09038). Nature of the test: basic fibroblast growth factor binding to printed compounds – biochemical, small-molecule microarray, 635/667 nm fluorescence, primary screen (AID 1133). To be noted: FGF2, fluorescence 635/667, higher = more signal.
The nature of test [7]: JC-1 mitochondrial potential readout, lung cancer cells – cell-based, A549, JC-1 fluorescence, basal, 24 h, 100 nL, profiling panel (AID 1138).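 Note: A549 lung adenocarcinoma cells under basal conditions with no added stimulus; test concentration not given here.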 To be noted: higher = more signal.
The next test deals with Lefty1. Briefly: Lefty1 protein binding to printed compounds – biochemical, small-molecule microarray, 635/667 nm fluorescence, primary screen (AID 1139). The note with it: fluorescence 635/667, higher = more signal.
For test [8], the system named is wheat germ agglutinin (Triticum aestivum), Alexa647-labelled. Briefly: Alexa647-WGA lectin binding to printed small molecules – biochemical, small-molecule microarray, 635/667 nm fluorescence, artefact control for SMM control-protein annotation, profiling panel (AID 1140).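 Note: score merges 667 nm feature emission with signal to noise over triplicate slides.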 The note with it: WGA-A647 binding, 635 nm fluorescence, higher = more signal.
Test [9] addresses Luciferin 4-monooxygenase (Photinus pyralis) (UniProt P08659). Briefly: inhibition of purified Photinus pyralis luciferase – biochemical, luminescence, purified enzyme, 2006 set, primary screen (AID 1141).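 Note: cell-free assay with purified firefly luciferase at 100 ng per well in PBS; test concentration not given here.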 The note with it: purified firefly luciferase, SteadyGlo luminescence, 30 min; higher = more signal, called active from +8 up or from −8 down.

Sequence of Luciferin 4-monooxygenase (Photinus pyralis) (P08659 whole entry, looked up): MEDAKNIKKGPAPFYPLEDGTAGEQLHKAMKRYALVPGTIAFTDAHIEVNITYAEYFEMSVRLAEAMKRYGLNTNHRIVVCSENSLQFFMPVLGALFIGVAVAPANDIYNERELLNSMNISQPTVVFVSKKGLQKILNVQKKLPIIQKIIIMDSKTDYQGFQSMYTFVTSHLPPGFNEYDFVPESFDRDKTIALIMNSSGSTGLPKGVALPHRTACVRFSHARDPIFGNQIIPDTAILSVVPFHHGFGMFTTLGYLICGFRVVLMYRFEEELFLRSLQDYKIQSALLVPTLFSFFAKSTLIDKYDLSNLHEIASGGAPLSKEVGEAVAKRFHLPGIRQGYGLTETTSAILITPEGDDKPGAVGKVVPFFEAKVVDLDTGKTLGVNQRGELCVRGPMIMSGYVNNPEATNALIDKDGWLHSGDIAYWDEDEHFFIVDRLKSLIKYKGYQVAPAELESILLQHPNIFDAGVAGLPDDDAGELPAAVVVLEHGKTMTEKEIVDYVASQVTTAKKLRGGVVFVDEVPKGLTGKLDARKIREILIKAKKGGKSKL
Sequence of Follistatin (Homo sapiens) (P19883 whole entry, looked up): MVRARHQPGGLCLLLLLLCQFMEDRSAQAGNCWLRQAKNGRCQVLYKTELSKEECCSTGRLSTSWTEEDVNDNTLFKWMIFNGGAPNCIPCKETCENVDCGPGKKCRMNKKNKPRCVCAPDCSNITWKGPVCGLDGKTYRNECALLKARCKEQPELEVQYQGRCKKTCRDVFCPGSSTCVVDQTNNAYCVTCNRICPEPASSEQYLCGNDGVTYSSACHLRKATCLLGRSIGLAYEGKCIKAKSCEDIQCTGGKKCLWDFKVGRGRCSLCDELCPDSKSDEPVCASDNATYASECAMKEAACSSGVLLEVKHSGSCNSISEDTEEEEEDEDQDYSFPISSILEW
Sequence of Fibroblast growth factor 2 (Homo sapiens) (P09038 whole entry, looked up): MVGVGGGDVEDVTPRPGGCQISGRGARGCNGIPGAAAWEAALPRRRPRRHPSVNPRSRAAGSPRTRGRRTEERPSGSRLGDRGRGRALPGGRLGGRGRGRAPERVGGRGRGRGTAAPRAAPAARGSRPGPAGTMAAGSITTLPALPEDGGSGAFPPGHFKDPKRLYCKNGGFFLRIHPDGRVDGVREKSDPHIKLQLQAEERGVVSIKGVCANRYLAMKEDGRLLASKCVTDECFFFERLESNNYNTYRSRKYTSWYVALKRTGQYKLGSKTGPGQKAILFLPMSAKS
Sequence of Focal adhesion kinase 1 (Homo sapiens) (Q05397 whole entry, looked up): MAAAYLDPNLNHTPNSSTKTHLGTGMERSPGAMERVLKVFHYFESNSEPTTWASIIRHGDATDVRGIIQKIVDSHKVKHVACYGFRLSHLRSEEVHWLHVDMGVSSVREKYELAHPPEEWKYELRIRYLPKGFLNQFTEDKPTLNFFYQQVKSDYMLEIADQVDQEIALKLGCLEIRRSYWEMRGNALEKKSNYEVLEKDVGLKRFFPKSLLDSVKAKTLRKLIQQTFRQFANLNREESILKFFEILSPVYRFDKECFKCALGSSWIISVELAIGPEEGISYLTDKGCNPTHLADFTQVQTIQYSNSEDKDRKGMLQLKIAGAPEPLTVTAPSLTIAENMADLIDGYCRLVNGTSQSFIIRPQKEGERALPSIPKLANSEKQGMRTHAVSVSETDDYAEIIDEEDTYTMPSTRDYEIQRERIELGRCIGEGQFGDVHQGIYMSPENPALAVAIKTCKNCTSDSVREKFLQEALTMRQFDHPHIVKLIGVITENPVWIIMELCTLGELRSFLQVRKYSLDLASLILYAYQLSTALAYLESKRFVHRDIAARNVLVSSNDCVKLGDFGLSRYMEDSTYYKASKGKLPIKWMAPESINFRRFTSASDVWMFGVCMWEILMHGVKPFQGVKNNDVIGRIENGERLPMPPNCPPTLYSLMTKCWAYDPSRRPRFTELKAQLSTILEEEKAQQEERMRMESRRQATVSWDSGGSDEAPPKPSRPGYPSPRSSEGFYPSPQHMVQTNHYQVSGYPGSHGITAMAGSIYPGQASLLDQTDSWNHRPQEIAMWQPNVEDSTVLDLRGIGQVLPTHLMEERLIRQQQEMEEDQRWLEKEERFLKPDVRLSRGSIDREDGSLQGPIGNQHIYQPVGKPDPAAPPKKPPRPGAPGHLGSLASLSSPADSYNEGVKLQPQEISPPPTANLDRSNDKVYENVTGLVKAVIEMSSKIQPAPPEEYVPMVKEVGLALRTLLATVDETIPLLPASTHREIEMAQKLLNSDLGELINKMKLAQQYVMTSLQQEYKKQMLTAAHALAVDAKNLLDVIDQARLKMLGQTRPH

On to `O=C1CCCC=C1C(CCc1ccccc1)OC(=O)c1ccc(Br)cc1` (stereo not given), for which the composite z-score in test [1] was 0.0508; in test [2] it was -0.757; in test [3], -0.0417; in [4], -0.612; in [5], 0.0148; in [6], 0.0039. Further, the values for the composite z-score (in the test with Lefty1; in test [8]) were 0.167 and -0.254, respectively. The z-score in test [7] was -0.65; in [9], 0.063 (inactive).
In the case of `O=C1OCCC=C1C(O)CCc1ccccc1` (stereo not given), the composite z-score in [1] was -0.139; in test [2] it was 0.638; in test [3], -0.226; in test [4], 0.913; in test [5], 0.347; in test [6] it was 0.332. Further, the figures for the composite z-score (in the test on Lefty1; in test [8]) were 0.299 and 0.412, respectively. In addition, the z-score is -0.602 in test [7] and 0.151 (inactive) in test [9].
On to `O=C1[C@H]2[C@H]3[C@H](O)[C@H](O)CC(=NOC[C@@H](O)COCc4ccco4)[C@H]3CC[C@H]2C(=O)N1Cc1ccccc1`, for which the composite z-score in test [1] is -0.267; in test [2], -0.429; in test [3], -0.326; in [4], -1.55; in test [5] it was 0.691; in [6] it was 0.633. Moreover, the composite z-score in the test on Lefty1 was 0.496; in test [8], -0.438. Further, the figures for the z-score in test [7] and in test [9] were -0.287 and 0.737 (inactive), respectively.
Consider `COC(=O)[C@@H]1CC[C@H](C)[C@@H](c2ccc(C)cc2)N1C(=O)c1ccc(C=NO[C@H](C)c2cn([C@@H]3COC[C@H]3O)nn2)cc1`, for which the composite z-score in [1] was -0.684; in [2], 1.13; in test [3], 0.155; in test [4] it was 0.677; in test [5], 0.353; in test [6] it was 0.502. Also, the composite z-score in the test with Lefty1 worked out at 0.551; in test [8] it was 0.145. Further, the z-score is -0.662 in [7] and 0.411 (inactive) in test [9].
For `CC(C)=CCCC(C)=CCON=C1C[C@@H](O)[C@@H](O)[C@@H]2[C@@H]3C(=O)N(Cc4ccccc4)C(=O)[C@@H]3CC[C@H]12`, the composite z-score was found to be 0.267 in test [1]; 1.2 in test [2]; 0.171 in test [3]; 0.476 in [4]; 0.669 in [5]; 0.736 in [6]. Further, the values for the composite z-score (in the test with Lefty1; in [8]) were 0.751 and 0.283, respectively. Besides, the results for the z-score in test [7] and in test [9] were -0.566 and 0.71 (inactive), respectively.
Consider `CC=CC1=C(CO)C(=O)[C@@H]2O[C@@H]2C1=O`, for which the composite z-score was 0.366 in test [1]; -0.385 in test [2]; -0.681 in test [3]; -0.328 in [4]; 1.44 in test [5]; 1.89 in test [6]. Moreover, the results for the composite z-score (with Lefty1; in test [8]) were 1.34 and -0.173, respectively. Further, the z-score is -1.06 in test [7] and -0.78 (inactive) in test [9].
`CCOC(=O)CCN1C(=O)[C@H]2[C@H]3[C@H](O)[C@H](O)CC(=NNC(=O)OCc4ccccc4)[C@@H]3CC[C@H]2C1=O`: the composite z-score in test [1] is 0.553; in test [2], 0.687; in [3] it was 0.538; in test [4], 0.986; in test [5], 0.937; in [6], 0.55. The composite z-score in the test on Lefty1 was determined as 0.699; in [8], 0.304. Further, the figures for the z-score in test [7] and in test [9] were 0.319 and 0.195 (inactive), respectively.
On to `COc1cccc([C@H]2Oc3ccc(OC)cc3C(=NOC[C@@H](O)[C@H]3O[C@@H]4OC(C)(C)O[C@@H]4[C@H]3O)[C@@H]2O)c1`, for which the composite z-score in test [1] is -1.33; in [2] it was 0.372; in [3], 0.263; in test [4], 0.213; in [5], 0.418; in test [6], 0.318. The composite z-score in the test with Lefty1 is 0.892; in [8], -0.0123. The z-score in [7] was -0.315; in test [9], -4.03 (inactive).
As for `CCOC(=O)[C@H](Cc1ccccc1)NC(=O)CCC1CC(OC(=O)NCCc2ccc(F)cc2)CC2(CCCC(COC(=O)NCC3CCCCC3)O2)O1` (stereo not given in full), the composite z-score in [1] came to 0.542; in test [2], 0.816; in test [3], 0.465; in test [4], 0.656; in test [5], 0.857; in test [6] it was 0.238. The values for the composite z-score (with Lefty1; in test [8]) were 1.21 and 0.395, respectively. For the same compound, the z-score in test [7] was 0.812; in test [9] it was 0.356 (inactive).
For the compound `COC(=O)CC=C[C@@H](C)[C@@H](C=NO[C@@H](C)c1cn([C@H](CO)Cc2ccccc2)nn1)OC`, the composite z-score in test [1] is 2.93; in [2], 0.168; in test [3], -0.0296; in [4], 0.578; in [5], 0.293; in test [6], 0.411. For the same compound, the composite z-score with Lefty1 amounted to 0.579; in test [8], 0.084. In addition, the z-score is 0.269 in [7] and -2.11 (inactive) in test [9].
With `CCCNC(=O)OC[C@H]1O[C@H](CCON=Cc2ccc(C(=O)N3[C@H](c4ccc(C)cc4)[C@@H](C)CC[C@H]3C(=O)OC)cc2)C=C[C@@H]1Oc1ccc(OC)cc1`, the composite z-score in [1] came to 1.77; in test [2] it was 0.838; in test [3], 0.315; in test [4] it was 0.88; in test [5], 0.277; in test [6] it was 0.666. Also, the figures for the composite z-score (with Lefty1; in [8]) were 0.58 and 0.236, respectively. Moreover, the z-score is -0.195 in test [7] and 0.407 (inactive) in [9].
Take `CO[C@H]1COC(=O)CC=C[C@H](C)[C@@H](OC)COC(=O)[C@H](C)COC(=O)CC=C[C@@H]1C`: the composite z-score in test [1] is 0.487; in [2] it was -0.759; in [3], -0.309; in [4], -0.899; in [5], 1.36; in test [6], 1.36. Also, the values for the composite z-score (with Lefty1; in test [8]) were 1.12 and -0.844, respectively. Moreover, the z-score was 1.13 in test [7] and -0.913 (inactive) in test [9].
For `COC(=O)[C@H](C)NC(=O)CCC1CC(OC(=O)NCc2cccc3ccccc23)CC2(CCCC(COC(=O)NCC(c3ccccc3)c3ccccc3)O2)O1` (stereo not given in full), the composite z-score in [1] is 1.04; in test [2], 1.15; in [3], 0.713; in test [4], 0.665; in test [5], 0.376; in test [6] it was 0.227. For the same compound, the composite z-score in the test with Lefty1 is 0.554; in [8] it was 0.661. The z-score is 1.17 in [7] and 1.22 (inactive) in test [9].
As to `CC(C)CON=C1C[C@@H](O)[C@@H](O)[C@@H]2[C@@H]3C(=O)N(c4ccc(F)cc4F)C(=O)[C@@H]3CC[C@H]12`, the composite z-score came to 0.686 in test [1]; 1.11 in [2]; 0.436 in [3]; 0.424 in test [4]; 0.714 in test [5]; 0.375 in test [6]. Further, the figures for the composite z-score (in the test with Lefty1; in [8]) were 1.13 and 0.221, respectively. Also, the z-score in [7] was -0.229; in [9] it was 0.819 (inactive).
For the compound `CCOC(=O)[C@H](CC(C)C)NC(=O)CCC1CC(OC(=O)NCCc2ccc(F)cc2)CC2(CCCC(COC(=O)NCCc3ccc(Cl)cc3)O2)O1` (stereo not given in full), the composite z-score in test [1] came out at 0.704; in test [2], 0.596; in [3] it was 0.688; in [4], 0.75; in [5], 0.692; in [6], 0.84. For the same compound, the values for the composite z-score (in the test with Lefty1; in test [8]) were 1.34 and 0.61, respectively. Further, the figures for the z-score in test [7] and in [9] were -0.156 and 0.442 (inactive), respectively.
For the compound `C#CCCCON=C1[C@H]2CCn3c(=O)n(C)c(=O)n3[C@H]2[C@H](O)[C@@H]2O[C@H]12`, the composite z-score in [1] was 0.196; in test [2] it was 0.746; in [3], -0.103; in [4], 0.615; in test [5], 0.72; in test [6], 0.916. The composite z-score was 0.363 in the test on Lefty1 and -0.0602 in test [8]. The z-score in test [7] was 1; in test [9] it was -1.25 (inactive).
With `COc1cccc([C@H]2Oc3ccc(OC)cc3C(=NOC[C@@H](C)[C@H](OCc3ccccc3)C(C)C)[C@@H]2O)c1`, the composite z-score in test [1] was 1.78; in test [2], 0.321; in test [3] it was 0.0885; in test [4], 0.069; in test [5], 0.232; in test [6] it was 0.0521. For the same compound, the values for the composite z-score (with Lefty1; in test [8]) were 0.709 and 0.872, respectively. Also, the results for the z-score in [7] and in test [9] were -0.789 and -0.0981 (inactive), respectively.
